{
  "source": "paper PMC9911399",
  "about": "“Two distinct binding modes provide the RNA-binding protein RbFox with extraordinary sequence specificity”",
  "binders": {"B1": {"name": "GUAACCG (DNA:RNA)", "RNA": "GGGAGACCGGAAUUCAGAUUGUCCGUAACCGUUAAAUCCCGUCGUAGCCACCA", "DNA 1": "CAATCTGAATTCCGGTCTCCC", "DNA 2": "TGGTGGCTACGACGGGATT"}, "B2": {"name": "UGAUCUC (DNA:RNA)", "RNA": "B1 RNA with G25U, U26G, A28U, C30U, G31C", "DNA 1": "CAATCTGAATTCCGGTCTCCC", "DNA 2": "TGGTGGCTACGACGGGATT"}, "B3": {"name": "UGCUGAG (DNA:RNA)", "RNA": "B1 RNA with G25U, U26G, A27C, A28U, C29G, C30A", "DNA 1": "CAATCTGAATTCCGGTCTCCC", "DNA 2": "TGGTGGCTACGACGGGATT"}, "B4": {"name": "GAUGUUU (DNA:RNA)", "RNA": "B1 RNA with U26A, A27U, A28G, C29U, C30U, G31U", "DNA 1": "CAATCTGAATTCCGGTCTCCC", "DNA 2": "TGGTGGCTACGACGGGATT"}, "B5": {"name": "CCGAAUG (DNA:RNA)", "RNA": "B1 RNA with G25C, U26C, A27G, C29A, C30U", "DNA 1": "CAATCTGAATTCCGGTCTCCC", "DNA 2": "TGGTGGCTACGACGGGATT"}, "B6": {"name": "CGAAUUG (DNA:RNA)", "RNA": "B1 RNA with G25C, U26G, C29U, C30U", "DNA 1": "CAATCTGAATTCCGGTCTCCC", "DNA 2": "TGGTGGCTACGACGGGATT"}, "B7": {"name": "CGAUUGU (DNA:RNA)", "RNA": "B1 RNA with G25C, U26G, A28U, C29U, C30G, G31U", "DNA 1": "CAATCTGAATTCCGGTCTCCC", "DNA 2": "TGGTGGCTACGACGGGATT"}, "B8": {"name": "GAAUGUU (DNA:RNA)", "RNA": "B1 RNA with U26A, A28U, C29G, C30U, G31U", "DNA 1": "CAATCTGAATTCCGGTCTCCC", "DNA 2": "TGGTGGCTACGACGGGATT"}, "B9": {"name": "GUAAUGU (DNA:RNA)", "RNA": "B1 RNA with C29U, C30G, G31U", "DNA 1": "CAATCTGAATTCCGGTCTCCC", "DNA 2": "TGGTGGCTACGACGGGATT"}, "B10": {"name": "GAAAUGU (DNA:RNA)", "RNA": "B1 RNA with U26A, C29U, C30G, G31U", "DNA 1": "CAATCTGAATTCCGGTCTCCC", "DNA 2": "TGGTGGCTACGACGGGATT"}, "B11": {"name": "GGAAUGU (DNA:RNA)", "RNA": "B1 RNA with U26G, C29U, C30G, G31U", "DNA 1": "CAATCTGAATTCCGGTCTCCC", "DNA 2": "TGGTGGCTACGACGGGATT"}, "B12": {"name": "CGAAUGU (DNA:RNA)", "RNA": "B1 RNA with G25C, U26G, C29U, C30G, G31U", "DNA 1": "CAATCTGAATTCCGGTCTCCC", "DNA 2": "TGGTGGCTACGACGGGATT"}, "B13": {"name": "CCCCGAA (DNA:RNA)", "RNA": "GGGAGACCGGAAUUCAGAUUGUCCCCCCGAAUUAAAUCCCGUCGUAGCCACCA", "DNA 1": "CAATCTGAATTCCGGTCTCCC", "DNA 2": "TGGTGGCTACGACGGGATT"}, "B14": {"name": "CGAAAUG (DNA:RNA)", "RNA": "B1 RNA with G25C, U26G, C29A, C30U", "DNA 1": "CAATCTGAATTCCGGTCTCCC", "DNA 2": "TGGTGGCTACGACGGGATT"}, "B15": {"name": "CGUCGUU (DNA:RNA)", "RNA": "B13 RNA with C26G, C27U, A30U, A31U", "DNA 1": "CAATCTGAATTCCGGTCTCCC", "DNA 2": "TGGTGGCTACGACGGGATT"}, "B16": {"name": "CACAGAG (DNA:RNA)", "RNA": "B13 RNA with C26A, C28A, A31G", "DNA 1": "CAATCTGAATTCCGGTCTCCC", "DNA 2": "TGGTGGCTACGACGGGATT"}, "B17": {"name": "ACGGAAU (DNA:RNA)", "RNA": "B13 RNA with C25A, C27G, C28G, G29A, A31U", "DNA 1": "CAATCTGAATTCCGGTCTCCC", "DNA 2": "TGGTGGCTACGACGGGATT"}, "B18": {"name": "AUGUUAC (DNA:RNA)", "RNA": "B13 RNA with C25A, C26U, C27G, C28U, G29U, A31C", "DNA 1": "CAATCTGAATTCCGGTCTCCC", "DNA 2": "TGGTGGCTACGACGGGATT"}, "B19": {"name": "CGGGGCG (DNA:RNA)", "RNA": "B13 RNA with C26G, C27G, C28G, A30C, A31G", "DNA 1": "CAATCTGAATTCCGGTCTCCC", "DNA 2": "TGGTGGCTACGACGGGATT"}, "B20": {"name": "AAGAUUG (DNA:RNA)", "RNA": "B1 RNA with G25A, U26A, A27G, C29U, C30U", "DNA 1": "CAATCTGAATTCCGGTCTCCC", "DNA 2": "TGGTGGCTACGACGGGATT"}, "B21": {"name": "AAGAGAA (DNA:RNA)", "RNA": "B13 RNA with C25A, C26A, C27G, C28A", "DNA 1": "CAATCTGAATTCCGGTCTCCC", "DNA 2": "TGGTGGCTACGACGGGATT"}, "B22": {"name": "GAGAGUA (DNA:RNA)", "RNA": "B13 RNA with C25G, C26A, C27G, C28A, A30U", "DNA 1": "CAATCTGAATTCCGGTCTCCC", "DNA 2": "TGGTGGCTACGACGGGATT"}, "B23": {"name": "AGAAUGU (DNA:RNA)", "RNA": "B1 RNA with G25A, U26G, C29U, C30G, G31U", "DNA 1": "CAATCTGAATTCCGGTCTCCC", "DNA 2": "TGGTGGCTACGACGGGATT"}, "B24": {"name": "GUUAAUG (DNA:RNA)", "RNA": "B1 RNA with A27U, C29A, C30U", "DNA 1": "CAATCTGAATTCCGGTCTCCC", "DNA 2": "TGGTGGCTACGACGGGATT"}, "B25": {"name": "GGGAAUG (DNA:RNA)", "RNA": "B1 RNA with U26G, A27G, C29A, C30U", "DNA 1": "CAATCTGAATTCCGGTCTCCC", "DNA 2": "TGGTGGCTACGACGGGATT"}, "B26": {"name": "AGAUUGU (DNA:RNA)", "RNA": "B1 RNA with G25A, U26G, A28U, C29U, C30G, G31U", "DNA 1": "CAATCTGAATTCCGGTCTCCC", "DNA 2": "TGGTGGCTACGACGGGATT"}, "B27": {"name": "AAGAAUG (DNA:RNA)", "RNA": "B1 RNA with G25A, U26A, A27G, C29A, C30U", "DNA 1": "CAATCTGAATTCCGGTCTCCC", "DNA 2": "TGGTGGCTACGACGGGATT"}, "B28": {"name": "GAGUAUG (DNA:RNA)", "RNA": "B1 RNA with U26A, A27G, A28U, C29A, C30U", "DNA 1": "CAATCTGAATTCCGGTCTCCC", "DNA 2": "TGGTGGCTACGACGGGATT"}, "B29": {"name": "GAGUAUC (DNA:RNA)", "RNA": "B1 RNA with U26A, A27G, A28U, C29A, C30U, G31C", "DNA 1": "CAATCTGAATTCCGGTCTCCC", "DNA 2": "TGGTGGCTACGACGGGATT"}, "B30": {"name": "AGAAAUG (DNA:RNA)", "RNA": "B1 RNA with G25A, U26G, C29A, C30U", "DNA 1": "CAATCTGAATTCCGGTCTCCC", "DNA 2": "TGGTGGCTACGACGGGATT"}, "B31": {"name": "GGAAAUG (DNA:RNA)", "RNA": "B1 RNA with U26G, C29A, C30U", "DNA 1": "CAATCTGAATTCCGGTCTCCC", "DNA 2": "TGGTGGCTACGACGGGATT"}},
  "note": "Residue numbers refer to the chain shown, from its start. Whole data set: some 16,000 sequences, median “ka relative to ugcaugu” near 0.096, cut for the highest 2% near 0.35. The entries come from a sample that favours the highest values as a whole.",
  "data": [
    {"target": "T1, RBFOX1 RRM RbFoxmut (Fox-RRM*) (Homo sapiens, UniProt Q9NWB1 109-208, R118D;E147R;N151S;E152T)", "T1 sequence": "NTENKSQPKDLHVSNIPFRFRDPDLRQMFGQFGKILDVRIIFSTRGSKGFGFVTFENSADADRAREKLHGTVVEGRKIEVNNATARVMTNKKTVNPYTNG", "assay": "EMSA; HiTS-Eq, 1 nM pool, 10 min; buffer printed only for the single-RNA assays: 10 mM Tris pH 7.5, 150 mM NaCl, 3.4 mM EDTA, 0.001% NP-40, 30 C", "conditions": "tags: His6 N-terminal (pET28a); label: 5' 32P", "outline": "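Purified wild-type or mutant RbFox RRM at increasing concentrations was equilibrated with 1 nM of 5′-radiolabelled RNA carrying 7 randomized nucleotides for 10 min in 50 µL. Unbound RNA was separated by 8% native PAGE and sequenced. Relative association constants came from read-count changes of each RNA species compared with the control reaction, normalised to the cognate motif.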", "values": [
      {"binder": "B1", "binding signal": "0.114 KA relative to UGCAUGU"},
      {"binder": "B2", "binding signal": "0.0775 KA relative to UGCAUGU"},
      {"binder": "B3", "binding signal": "0.102 KA relative to UGCAUGU"},
      {"binder": "B4", "binding signal": "0.125 KA relative to UGCAUGU"},
      {"binder": "B5", "binding signal": "1.39 KA relative to UGCAUGU"},
      {"binder": "B6", "binding signal": "0.141 KA relative to UGCAUGU"},
      {"binder": "B7", "binding signal": "0.206 KA relative to UGCAUGU"},
      {"binder": "B8", "binding signal": "0.884 KA relative to UGCAUGU"},
      {"binder": "B9", "binding signal": "0.154 KA relative to UGCAUGU"},
      {"binder": "B10", "binding signal": "0.0843 KA relative to UGCAUGU"},
      {"binder": "B11", "binding signal": "0.959 KA relative to UGCAUGU"},
      {"binder": "B12", "binding signal": "1.07 KA relative to UGCAUGU"},
      {"binder": "B13", "binding signal": "0.136 KA relative to UGCAUGU"},
      {"binder": "B14", "binding signal": "0.101 KA relative to UGCAUGU"},
      {"binder": "B15", "binding signal": "0.108 KA relative to UGCAUGU"},
      {"binder": "B16", "binding signal": "0.124 KA relative to UGCAUGU"},
      {"binder": "B17", "binding signal": "0.115 KA relative to UGCAUGU"},
      {"binder": "B18", "binding signal": "0.161 KA relative to UGCAUGU"},
      {"binder": "B19", "binding signal": "0.16 KA relative to UGCAUGU"},
      {"binder": "B20", "binding signal": "0.223 KA relative to UGCAUGU"},
      {"binder": "B21", "binding signal": "0.115 KA relative to UGCAUGU"},
      {"binder": "B22", "binding signal": "0.143 KA relative to UGCAUGU"},
      {"binder": "B23", "binding signal": "0.798 KA relative to UGCAUGU"},
      {"binder": "B24", "binding signal": "0.138 KA relative to UGCAUGU"},
      {"binder": "B25", "binding signal": "1.15 KA relative to UGCAUGU"},
      {"binder": "B26", "binding signal": "0.222 KA relative to UGCAUGU"},
      {"binder": "B27", "binding signal": "1.07 KA relative to UGCAUGU"},
      {"binder": "B28", "binding signal": "0.795 KA relative to UGCAUGU"},
      {"binder": "B29", "binding signal": "0.237 KA relative to UGCAUGU"},
      {"binder": "B30", "binding signal": "0.121 KA relative to UGCAUGU"},
      {"binder": "B31", "binding signal": "0.177 KA relative to UGCAUGU"}
    ]}
  ]
}
